# “And” between values parts separate entries of the source, which are not always exact repeats. Identical values can stand only once. Among all 5,500 compounds or so, about 2,000 (36%) were called active. Another 18% or so got no clear call; they are omitted. The list shows a part of the results. A number with no mark means an inactive call. No stated cut-off is given here; in the data, active means normalized growth mostly below about 0.91 (no sharp cut-off); inconclusive means no clear call, values can overlap the other calls; inactive means mostly above about 0.92.
# Experiment: chemical genetic growth profiling, strain panel (AID 1159580);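 further: tested at 20 µM; growth read once vehicle control cultures reached saturation at 30 °C; 1 = growth at the plate median or of vehicle wells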
# Conditions: S. cerevisiae deletion strains, growth OD
compound,measurement,setting,value
OC/C=C/c1ccc(O)c(O)c1,normalized growth,"locus YAL013W, strain DEP1, stronger effect = lower value",0.995
same,normalized growth,"locus YAL021C, strain ccr4, stronger effect = lower value",0.977
same,normalized growth,"locus YAL026C, strain drs2, stronger effect = lower value",1
same,normalized growth,"locus YAL030W, strain snc1, stronger effect = lower value",0.995
same,normalized growth,"locus YBL061C, strain skt5, stronger effect = lower value",0.996
same,normalized growth,"locus YBR009C, strain hhf1, stronger effect = lower value",0.994
same,normalized growth,"locus YBR021W, strain FUR4, stronger effect = lower value",1.03
same,normalized growth,"locus YBR023C, strain chs3, stronger effect = lower value",0.995
same,normalized growth,"locus YBR171W, strain sec66, stronger effect = lower value",1.01
same,normalized growth,"locus YBR229C, strain ROT2, stronger effect = lower value",1
same,normalized growth,"locus YBR231C, strain swc5, stronger effect = lower value",0.993
same,normalized growth,"locus YBR279W, strain paf1, stronger effect = lower value",0.996
same,normalized growth,"locus YCL011C, strain gbp2, stronger effect = lower value",0.994
same,normalized growth,"locus YCL016C, strain dcc1, stronger effect = lower value",0.995
same,normalized growth,"locus YCL029C, strain bik1, stronger effect = lower value",0.96
same,normalized growth,"locus YCL061C, strain MRC1, stronger effect = lower value",0.996
same,normalized growth,"locus YCL069W, strain vba3, stronger effect = lower value",0.992
same,normalized growth,"locus YCR088W, strain abp1, stronger effect = lower value",1.01
same,normalized growth,"locus YDL005C, strain med2, stronger effect = lower value",0.996
same,normalized growth,"locus YDL035C, strain GPR1, stronger effect = lower value",1.02
same,normalized growth,"locus YDL040C, strain nat1, stronger effect = lower value",0.988
same,normalized growth,"locus YDL074C, strain BRE1, stronger effect = lower value",0.945
same,normalized growth,"locus YDL101C, strain DUN1, stronger effect = lower value",0.991
same,normalized growth,"locus YDL134C, strain PPH21, stronger effect = lower value",1.05
same,normalized growth,"locus YDL185W, strain tfp1, stronger effect = lower value",0.953
same,normalized growth,"locus YDL192W, strain arf1, stronger effect = lower value",0.973
same,normalized growth,"locus YDR001C, strain nth1, stronger effect = lower value",0.994
same,normalized growth,"locus YDR069C, strain doa4, stronger effect = lower value",1.01
same,normalized growth,"locus YDR101C, strain arx1, stronger effect = lower value",0.962
same,normalized growth,"locus YDR137W, strain rgp1, stronger effect = lower value",0.968
same,normalized growth,"locus YDR159W, strain sac3, stronger effect = lower value",0.966
same,normalized growth,"locus YDR162C, strain NBP2, stronger effect = lower value",0.993
same,normalized growth,"locus YDR195W, strain ref2",0.951
same,normalized growth,"locus YDR297W, strain sur2, stronger effect = lower value",1
same,normalized growth,"locus YDR318W, strain mcm21, stronger effect = lower value",0.984
same,normalized growth,"locus YDR334W, strain swr1, stronger effect = lower value",0.991
same,normalized growth,"locus YDR335W, strain msn5, stronger effect = lower value",0.996
same,normalized growth,"locus YDR388W, stronger effect = lower value",0.98
same,normalized growth,"locus YDR392W, strain spt3, stronger effect = lower value",1.01
same,normalized growth,"locus YDR502C, strain sam2, stronger effect = lower value",0.993
same,normalized growth,"locus YEL003W, strain gim4, stronger effect = lower value",0.997
same,normalized growth,"locus YEL037C, strain rad23, stronger effect = lower value",1
same,normalized growth,"locus YEL061C, strain CIN8 (second series), stronger effect = lower value",0.991
same,normalized growth,"locus YEL061C, strain CIN8, stronger effect = lower value",0.978
same,normalized growth,"locus YER015W, strain faa2, stronger effect = lower value",1
same,normalized growth,"locus YER016W, strain bim1, stronger effect = lower value",0.992
same,normalized growth,"locus YER110C, stronger effect = lower value",0.954
same,normalized growth,"locus YER111C, strain swi4, stronger effect = lower value",1.01
same,normalized growth,"locus YER155C, strain BEM2 (second series), stronger effect = lower value",0.991
same,normalized growth,"locus YER155C, strain BEM2, stronger effect = lower value",0.987
same,normalized growth,"locus YER167W, strain BCK2, stronger effect = lower value",0.978
same,normalized growth,"locus YFR010W, strain ubp6, stronger effect = lower value",0.999
same,normalized growth,"locus YGL078C, strain dbp3, stronger effect = lower value",1.02
same,normalized growth,"locus YGL086W, strain mad1, stronger effect = lower value",0.937
same,normalized growth,"locus YGL167C, strain pmr1, stronger effect = lower value",1
same,normalized growth,"locus YGL173C, strain kem1, stronger effect = lower value",1.01
same,normalized growth,"locus YGL227W, strain vid30, stronger effect = lower value",1.01
same,normalized growth,"locus YGL240W, strain doc1, stronger effect = lower value",1.03
same,normalized growth,"locus YGL248W, strain PDE1, stronger effect = lower value",1.01
same,normalized growth,"locus YGL253W, strain hxk2, stronger effect = lower value",1.01
same,normalized growth,"locus YGR135W, strain pre9, stronger effect = lower value",1
same,normalized growth,"locus YGR252W, strain gcn5, stronger effect = lower value",1.24 [resistant] (active)
same,normalized growth,"locus YHR013C, strain ard1, stronger effect = lower value",0.976
same,normalized growth,"locus YHR027C, strain rpn1, stronger effect = lower value",0.987
same,normalized growth,"locus YHR030C, strain SLT2, stronger effect = lower value",0.978 and 0.986
same,normalized growth,"locus YHR079C, strain IRE1 (second series), stronger effect = lower value",0.96
same,normalized growth,"locus YHR079C, strain IRE1, stronger effect = lower value",0.996
same,normalized growth,"locus YHR094C, strain hxt1, stronger effect = lower value",0.969
same,normalized growth,"locus YHR129C, strain ARP1, stronger effect = lower value",0.991
same,normalized growth,"locus YHR142W, strain chs7, stronger effect = lower value",1
same,normalized growth,"locus YHR200W, strain rpn10, stronger effect = lower value",0.966
same,normalized growth,"locus YIL066C, strain RNR3, stronger effect = lower value",0.996
same,normalized growth,"locus YIL073C, strain SPO22, stronger effect = lower value",0.912
same,normalized growth,"locus YIL125W, strain kgd1, stronger effect = lower value",0.98
same,normalized growth,"locus YIR030C, strain dcg1, stronger effect = lower value",0.969
same,normalized growth,"locus YJL092W, strain hpr5, stronger effect = lower value",0.995
same,normalized growth,"locus YJL095W, strain BCK1 (second series), stronger effect = lower value",1
same,normalized growth,"locus YJL095W, strain BCK1, stronger effect = lower value",1.02 and 0.999
same,normalized growth,"locus YJL115W, strain asf1, stronger effect = lower value",0.999
same,normalized growth,"locus YJL129C, strain trk1, stronger effect = lower value",0.994
same,normalized growth,"locus YJL134W, strain LCB3, stronger effect = lower value",0.986
same,normalized growth,"locus YJL154C, strain vps35, stronger effect = lower value",0.998
same,normalized growth,"locus YJL164C, strain tpk1, stronger effect = lower value",0.998
same,normalized growth,"locus YJL166W, strain qcr8, stronger effect = lower value",1
same,normalized growth,"locus YJL168C, strain set2, stronger effect = lower value",0.962
same,normalized growth,"locus YJL187C, strain SWE1 (second series), stronger effect = lower value",0.997
same,normalized growth,"locus YJL187C, strain SWE1, stronger effect = lower value",0.992
same,normalized growth,"locus YJR043C, strain POL32, stronger effect = lower value",1.02
same,normalized growth,"locus YJR066W, strain TOR1, stronger effect = lower value",0.946
same,normalized growth,"locus YJR075W, strain HOC1, stronger effect = lower value",0.984
same,normalized growth,"locus YKL009W, strain mrt4, stronger effect = lower value",1.01
same,normalized growth,"locus YKL068W, stronger effect = lower value",0.959
same,normalized growth,"locus YKL085W, strain MDH1 (second series), stronger effect = lower value",0.95
same,normalized growth,"locus YKL085W, strain MDH1, stronger effect = lower value",0.95
same,normalized growth,"locus YKL160W, strain elf1, stronger effect = lower value",1
same,normalized growth,"locus YKR001C, strain vps1, stronger effect = lower value",0.972
same,normalized growth,"locus YKR026C, strain gcn3, stronger effect = lower value",1
same,normalized growth,"locus YKR091W, strain srl3, stronger effect = lower value",1
same,normalized growth,"locus YLL001W, strain dnm1, stronger effect = lower value",0.989
same,normalized growth,"locus YLL026W, stronger effect = lower value",1
same,normalized growth,"locus YLL041C, strain sdh2, stronger effect = lower value",0.999
same,normalized growth,"locus YLR027C, strain aat2, stronger effect = lower value",0.988
same,normalized growth,"locus YLR039C, strain RIC1, stronger effect = lower value",0.938
same,normalized growth,"locus YLR058C, strain SHM2, stronger effect = lower value",0.996
same,normalized growth,"locus YLR102C, strain apc9, stronger effect = lower value",0.961
same,normalized growth,"locus YLR113W, strain HOG1, stronger effect = lower value",0.98
same,normalized growth,"locus YLR221C, strain rsa3, stronger effect = lower value",1
same,normalized growth,"locus YLR258W, strain gsy2, stronger effect = lower value",1.02
same,normalized growth,"locus YLR262C, strain YPT6 (second series), stronger effect = lower value",0.991
same,normalized growth,"locus YLR262C, strain YPT6, stronger effect = lower value",0.942
same,normalized growth,"locus YLR268W, strain sec22, stronger effect = lower value",0.96
same,normalized growth,"locus YLR320W, strain mms22, stronger effect = lower value",1
same,normalized growth,"locus YLR330W, strain CHS5, stronger effect = lower value",0.934
same,normalized growth,"locus YLR342W, strain FKS1 (second series), stronger effect = lower value",1.04
same,normalized growth,"locus YLR342W, strain FKS1, stronger effect = lower value",1.01
same,normalized growth,"locus YLR357W, strain rsc2, stronger effect = lower value",0.988
same,normalized growth,"locus YLR370C, strain arc18, stronger effect = lower value",0.993
same,normalized growth,"locus YLR371W, strain rom2, stronger effect = lower value",0.86 (active)
same,normalized growth,"locus YLR384C, strain iki3, stronger effect = lower value",0.992
same,normalized growth,"locus YLR418C, strain cdc73, stronger effect = lower value",0.988
same,normalized growth,"locus YML016C, strain PPZ1, stronger effect = lower value",0.992
same,normalized growth,"locus YML032C, strain rad52, stronger effect = lower value",1.01
same,normalized growth,"locus YML120C, strain ndi1, stronger effect = lower value",0.992
same,normalized growth,"locus YML124C, strain tub3, stronger effect = lower value",0.96
same,normalized growth,"locus YMR058W, strain fet3, stronger effect = lower value",1.01
same,normalized growth,"locus YMR078C, strain ctf18, stronger effect = lower value",0.95
same,normalized growth,"locus YMR125W, strain sto1, stronger effect = lower value",0.995
same,normalized growth,"locus YMR129W, stronger effect = lower value",0.997
same,normalized growth,"locus YMR205C, strain PFK2, stronger effect = lower value",0.983
same,normalized growth,"locus YMR223W, strain ubp8, stronger effect = lower value",0.98
same,normalized growth,"locus YMR231W, strain pep5, stronger effect = lower value",0.979
same,normalized growth,"locus YMR263W, strain SAP30, stronger effect = lower value",0.989
same,normalized growth,"locus YMR307W, strain GAS1, stronger effect = lower value",1.09
same,normalized growth,"locus YNL067W, strain RPL9B, stronger effect = lower value",0.997
same,normalized growth,"locus YNL071W, strain lat1, stronger effect = lower value",0.993
same,normalized growth,"locus YNL128W, strain TEP1, stronger effect = lower value",0.966
same,normalized growth,"locus YNL153C, strain GIM3, stronger effect = lower value",0.999
same,normalized growth,"locus YNL183C, strain NPR1, stronger effect = lower value",0.963
same,normalized growth,"locus YNL209W, strain ssb2, stronger effect = lower value",0.991
same,normalized growth,"locus YNL233W, strain BNI4, stronger effect = lower value",0.994
same,normalized growth,"locus YNL248C, strain rpa49, stronger effect = lower value",1
same,normalized growth,"locus YNL250W, strain rad50, stronger effect = lower value",0.909
same,normalized growth,"locus YNL271C, strain bni1, stronger effect = lower value",0.963
same,normalized growth,"locus YNL298W, strain CLA4, stronger effect = lower value",0.991
same,normalized growth,"locus YNL307C, strain MCK1, stronger effect = lower value",0.953
same,normalized growth,"locus YNL322C, strain KRE1 (second series), stronger effect = lower value",1
same,normalized growth,"locus YNR049C, strain mso1, stronger effect = lower value",0.997
same,normalized growth,"locus YNR052C, strain pop2, stronger effect = lower value",0.98
same,normalized growth,"locus YOL012C, strain htz1",0.905
same,normalized growth,"locus YOL147C, strain pex11, stronger effect = lower value",0.963
same,normalized growth,"locus YOR001W, strain rrp6, stronger effect = lower value",1.01
same,normalized growth,"locus YOR061W, strain CKA2, stronger effect = lower value",0.995
same,normalized growth,"locus YOR069W, strain VPS5, stronger effect = lower value",0.986
same,normalized growth,"locus YOR070C, strain gyp1, stronger effect = lower value",0.985
same,normalized growth,"locus YOR080W, strain dia2, stronger effect = lower value",0.994
same,normalized growth,"locus YOR083W, strain WHI5, stronger effect = lower value",1
same,normalized growth,"locus YOR106W, strain vam3, stronger effect = lower value",1.01
same,normalized growth,"locus YOR136W, strain idh2, stronger effect = lower value",0.953
same,normalized growth,"locus YOR144C, strain elg1, stronger effect = lower value",0.971
same,normalized growth,"locus YOR184W, strain ser1, stronger effect = lower value",1.02
same,normalized growth,"locus YOR231W, strain MKK1, stronger effect = lower value",1
same,normalized growth,"locus YOR265W, strain rbl2, stronger effect = lower value",0.989
same,normalized growth,"locus YOR270C, strain vph1, stronger effect = lower value",0.994
same,normalized growth,"locus YOR290C, strain snf2, stronger effect = lower value",1.02
same,normalized growth,"locus YOR316C, strain cot1, stronger effect = lower value",0.957
same,normalized growth,"locus YPL051W, strain arl3, stronger effect = lower value",1.05
same,normalized growth,"locus YPL055C, strain LGE1, stronger effect = lower value",1
same,normalized growth,"locus YPL078C, strain atp4, stronger effect = lower value",0.994
same,normalized growth,"locus YPL106C, strain sse1, stronger effect = lower value",0.988
same,normalized growth,"locus YPL240C, strain hsp82, stronger effect = lower value",0.995
same,normalized growth,"locus YPL241C, strain CIN2, stronger effect = lower value",0.988
same,normalized growth,"locus YPL256C, strain CLN2, stronger effect = lower value",0.956
same,normalized growth,"locus YPR119W, strain clb2, stronger effect = lower value",0.946
same,normalized growth,"locus YPR141C, strain kar3, stronger effect = lower value",0.938
same,normalized growth,"locus YPR163C, strain tif3, stronger effect = lower value",0.973
same,normalized growth,"locus YPR167C, strain met16, stronger effect = lower value",0.967
same,normalized growth,"strain wtn01, stronger effect = lower value",0.949

# From PubChem BioAssay AID1159580 (chemical genetic matrix, 2015)
